Source: PubChem (National Center for Advancing Translational Sciences (NCATS))
The list is not random: actives were taken first. Their share in the collection is about 2.4%.
D2 ag-1 = HTS Assay for Allosteric Agonists of the Human D2 Dopamine Receptor: Primary Screen for Agonists; HEK293 T-REx D2 cells, calcium flux agonist mode; activation, % at 2 µM; 340,000 tested, 0.53% active;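 active = activation over 3 SD above normal in the single-dose calcium agonist read, cut at about 30% in these data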; note: 0% is about no effect
Target sequence (P14416 whole entry, looked up): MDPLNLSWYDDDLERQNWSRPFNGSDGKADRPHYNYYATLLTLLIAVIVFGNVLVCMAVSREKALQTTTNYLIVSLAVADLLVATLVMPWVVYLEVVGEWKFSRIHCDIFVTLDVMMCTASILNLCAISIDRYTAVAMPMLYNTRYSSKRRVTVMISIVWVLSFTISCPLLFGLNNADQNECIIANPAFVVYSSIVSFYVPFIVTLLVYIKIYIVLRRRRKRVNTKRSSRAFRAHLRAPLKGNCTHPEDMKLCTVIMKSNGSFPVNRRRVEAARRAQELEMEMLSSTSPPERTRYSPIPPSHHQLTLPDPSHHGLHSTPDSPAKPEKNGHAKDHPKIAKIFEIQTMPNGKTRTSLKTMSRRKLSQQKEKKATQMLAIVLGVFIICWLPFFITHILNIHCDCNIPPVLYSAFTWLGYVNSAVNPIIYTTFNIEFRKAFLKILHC
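Tetracycline-induced HEK293 T-REx cells with force-coupled D2 receptor, plated overnight at 30 C, loaded with no-wash calcium dye. After a 10 s baseline, compound was pin-added and calcium flux read kinetically for 180 s; calcium rises flagged agonists.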
D2 PAM-1 = HTS Assay for Positive Allosteric Modulators of the Human D2 Dopamine Receptor: Primary Screen for Potentiators; 340,000 tested, 0.34% active; D(2) dopamine receptor (Homo sapiens), P14416; AID 485347, 2010; HEK293 T-REx D2, calcium flux, EC20 dopamine potentiation; potentiation, % at 10 µM;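 active = potentiation over 3 SD above the plate norm, cut at about 30% in these data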; note: 0% is about no effect
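Primary screen. Calcium kinetics in induced HEK293 T-REx D2 cells: compound pre-addition 180 s, EC20 dopamine, 180 s more.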
D2 antag = HTS Assay for Allosteric Antagonists of the Human D2 Dopamine Receptor: Primary Screen for Antagonists. D(2) dopamine receptor (Homo sapiens), P14416. HEK293 TREx D2 cells, calcium flux, dopamine EC80. inhibition, % at 10 µM. 340,000 tested, 2% active; in the data active = inhibition above about 30%; inactive = below that, where a call was filed; note: 0% is about no effect
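Tetracycline-induced HEK293 T-REx cells expressing D2 force-coupled to calcium signalling were dye-loaded, exposed to compound for 180 s, then challenged with an EC80 of dopamine; calcium flux was followed kinetically for a further 180 s.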
D2 PAM-2 = Beta-Arrestin HTS for Positive Allosteric Modulators of the Human D2 Dopamine Receptor: Potentiators; D(2) dopamine receptor (Homo sapiens), P14416; potentiation, % (test concentration not listed); DiscoveRx D2 beta-arrestin cells, luminescence, 90 min; 100% = 57 uM dopamine signal; 360,000 tested, 0.23% active; AID 624464, 2012; in the data active = potentiation above about 50%; inconclusive = mostly about 30% to 49%
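PathHunter D2 cells, attached overnight at 37 deg C, received compound in DMSO plus dopamine at EC20 (50 nM final) for 90 min at 37 deg C. Beta-arrestin recruitment was read as luminescence after 1 h with detection reagent at ambient temperature.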
D2 ag-2 = Beta-Arrestin HTS for Positive Allosteric Modulators of the Human D2 Dopamine Receptor: Agonists; D(2) dopamine receptor (Homo sapiens), P14416; DiscoveRx PathHunter D2 beta-arrestin, luminescence, 90 min; 100% = 57 uM dopamine signal; activation, % (test concentration not listed); 360,000 tested, 0.084% active; AID 624465, 2012; in the data active = activation above about 40%; inconclusive = between about 15% and that limit
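Agonist mode: compounds alone added to overnight-plated D2 PathHunter cells for 90 min at 37 C, with 57 uM final dopamine (EC100) defining full response. Beta-arrestin recruitment detected by chemiluminescent reagent, read after 1 h at ambient temperature.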
Active calls of the source: *.

What do the screens show for `O=C(N/N=C/c1cccc(Oc2ccc([N+](=O)[O-])cc2[N+](=O)[O-])c1)c1cncc(Br)c1`?
D2 ag-1: -1; D2 PAM-1: 23; D2 antag: 5; D2 PAM-2: 85*; D2 ag-2: 7

Results for Cc1cccc(NC(=O)CN2C(=O)c3ccccc3Sc3ncccc32)c1C ?
D2 ag-1: 0; D2 PAM-1: 4

How did COc1ccc2nc(SCC(=O)N3CCNC3=O)[nH]c2c1 do in these assays?
D2 ag-1: 1; D2 PAM-1: 6; D2 antag: 44*; D2 PAM-2: -6; D2 ag-2: -2

What do the screens show for `Cc1onc(-c2ccccc2)c1C(=O)NNC(=O)c1ccccc1`?
D2 ag-1: 0; D2 PAM-1: 14; D2 antag: 2; D2 PAM-2: 0; D2 ag-2: -6

How did Cc1ccc(CNS(=O)(=O)c2cc3c(cc2C)NC(=O)CO3)cc1 do in these assays?
D2 ag-1: 4; D2 PAM-1: 5; D2 antag: 48*; D2 PAM-2: -2; D2 ag-2: -6

How did O=C(Nc1cccc2c1CCCC2)c1cc(C2CCCCN2S(=O)(=O)c2cccs2)on1 (stereo not given) do in these assays?
D2 PAM-2: -7; D2 ag-2: 0

What do the screens show for `COc1cc(C(=O)NCCC(=O)NC(C)CCc2ccccc2)cc(OC)c1OC` (stereo not given)?
D2 ag-1: 0; D2 PAM-1: 33*; D2 antag: -8; D2 PAM-2: -2; D2 ag-2: -4

What do the screens show for `c1ccc2c(c1)ccc1[nH]c3c(c12)CCCC3`?
D2 PAM-2: 18; D2 ag-2: 5

What do the screens show for `COC(=O)C1=CO[C@@H](C)[C@H]2CN3CCc4c([nH]c5ccccc45)[C@@H]3C[C@H]12`?
D2 ag-1: 0; D2 PAM-1: -23; D2 antag: 71*; D2 PAM-2: -37; D2 ag-2: -7

Results for OC(CCN1CCCCC1)(c1ccccc1)C1CCCCC1 (stereo not given) ?
D2 ag-1: -1; D2 PAM-1: -25; D2 antag: 46*; D2 PAM-2: -38; D2 ag-2: -4

How did N#Cc1cc2ccc(N3CCOCC3)cc2cc1C#N do in these assays?
D2 ag-1: 0; D2 PAM-1: 13; D2 antag: 13; D2 PAM-2: 69*; D2 ag-2: 13

What do the screens show for `CCN(CC(=O)NCc1ccc(Cl)cc1)C(=O)COc1ccc(C)cc1C`?
D2 ag-1: 0; D2 PAM-1: -4; D2 antag: -2; D2 PAM-2: -17; D2 ag-2: -6

How did COc1ccc(CSc2nnc3[nH]c(=O)cc(N)n23)cc1 do in these assays?
D2 ag-1: -1; D2 PAM-1: 0; D2 antag: 19; D2 PAM-2: -5; D2 ag-2: 2

How did OCCNCc1cc(Br)ccc1OCc1ccccc1Cl do in these assays?
D2 ag-1: 0; D2 PAM-1: 0; D2 antag: 42*; D2 PAM-2: -26; D2 ag-2: 2

Results for CCOc1ccc(C(CC(=O)O)NC(=O)C(CC)c2ccccc2)cc1 (stereo not given) ?
D2 ag-1: 1; D2 PAM-1: -6; D2 antag: 35*; D2 PAM-2: -4; D2 ag-2: 4

How did O=c1c2ccccc2nc2oc3ccccc3n12 do in these assays?
D2 ag-1: 0; D2 PAM-1: 2; D2 antag: 9; D2 PAM-2: -3; D2 ag-2: -1

What do the screens show for `Cc1cccc(NC(=S)NC2CC3CCCC(C2)N3Cc2cccs2)c1` (stereo not given)?
D2 ag-1: 1; D2 PAM-1: -22; D2 antag: 77*; D2 PAM-2: -30; D2 ag-2: 1

How did Cc1ccc(C)n1-c1ccc(C(=O)NC2CCN(Cc3ccccc3)CC2)cc1 do in these assays?
D2 ag-1: 0; D2 PAM-1: -35; D2 antag: 85*; D2 PAM-2: -41; D2 ag-2: -3

How did Cc1cccc(N2CCN(C(=O)CN3C(=O)COc4ccc(S(=O)(=O)N5CCC(C)CC5)cc43)CC2C)c1 (stereo not given) do in these assays?
D2 ag-1: 0; D2 PAM-1: 5

Results for O=C(CSc1nc2sc3c(c2c(=O)n1-c1ccccc1)CCCC3)NCc1ccco1 ?
D2 ag-1: 2; D2 PAM-1: -10; D2 antag: -1; D2 PAM-2: -6; D2 ag-2: 2

What do the screens show for `OC(COc1ccc(F)cc1)CN1CCN(c2ccccc2F)CC1` (stereo not given)?
D2 ag-1: -1; D2 PAM-1: 1; D2 antag: 87*; D2 PAM-2: -21; D2 ag-2: -7

What do the screens show for `COc1ccc(C2C3=C(CC(C)(C)CC3=O)Nc3c2c(=O)n(C)c(=O)n3C)cc1OC` (stereo not given)?
D2 ag-1: 0; D2 PAM-1: 2; D2 antag: 8; D2 PAM-2: -21; D2 ag-2: 0

What do the screens show for `Cc1oc(-c2cccc(Cl)c2)nc1Cn1c(SCc2ccccc2F)nc2ccncc21`?
D2 ag-1: 0; D2 PAM-1: 12

What do the screens show for `COc1ccc(OCCN2CCN(S(=O)(=O)c3ccccc3C(F)(F)F)CC2)cc1`?
D2 ag-1: 0; D2 PAM-1: -3; D2 antag: 12; D2 PAM-2: -1; D2 ag-2: 0

What do the screens show for `COc1ccc(C(=O)Oc2ccc(C(c3c(C)[nH][nH]c3=O)c3c(C)[nH][nH]c3=O)cc2)cc1`?
D2 ag-1: -1; D2 PAM-1: -9

Results for COc1ccc(C2N(C(=O)N(C)C)CCN2S(=O)(=O)c2ccc(OC)cc2)cc1 (stereo not given) ?
D2 ag-1: 0; D2 PAM-1: 22; D2 antag: 37*; D2 PAM-2: -5; D2 ag-2: -2

Results for O=C(COC(=O)c1ccc(O)cc1)Nc1ccccc1[N+](=O)[O-] ?
D2 ag-1: 2; D2 PAM-1: -3; D2 antag: 38*; D2 PAM-2: -41; D2 ag-2: 9

What do the screens show for `O=C(NC12CC3CC(CC(C3)C1)C2)N1CCN(c2ccccn2)CC1`?
D2 ag-1: 36*; D2 PAM-1: -2; D2 antag: 31*; D2 PAM-2: -8; D2 ag-2: 1

What do the screens show for `CSCCC(NS(=O)(=O)c1ccc2[nH]c(=O)c(=O)[nH]c2c1)C(=O)O` (stereo not given)?
D2 ag-1: -1; D2 PAM-1: -9; D2 antag: 36*; D2 PAM-2: -4; D2 ag-2: -1

Results for CCOC(=O)c1cc(-c2ccccc2)n[nH]1 ?
D2 ag-1: -1; D2 PAM-1: -1; D2 antag: -15; D2 PAM-2: 2; D2 ag-2: -1
